High-throughput results as filed in PubChem BioAssay.
GLP1R cytotox: cytotoxicity counter-screen for GLP-1 receptor inverse agonists. AID 624418. Potency, µM (doses to about 38.3 µM), for inactives: at the highest dose activity change, negative = inhibition, usual class: inhibitors. 410,000 compounds, 0.13% hits. HEK293 cAMP-luciferase reporter cells, luminescence, 24 h;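 note: loss of luciferase light is scored as toxicity; % is set by controls: 0 for no effect and ±100 for the full control effect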
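Cells in DMEM/10% Nu serum/1% pen-strep, 1536-well format. Pre-incubated 12 h, dosed with 23 nL compound, incubated a further 24 h. Luciferase detection, 12 min at room temp, luminescence.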
GLP1R inv ag: inverse agonists of human GLP-1 receptor. P43220. 410,000 compounds, 1.6% hits. HEK293 GLP-1R CRE-luciferase, luminescence, 24 h; GLP-1R form is constitutively active. Potency, µM (titrated, usually from 38.3 µM), for the others: top-dose activity change, negative = inhibition, hits mostly inhibitors. AID 624417; note: % is set by controls: 0 for no effect and ±100 for the full control effect; nearly all actives have a fitted effect of over 55% in size
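Stable HEK293 clone (constitutively active GLP-1R + cAMP-response luciferase); 200 cells/uL plated, 12 h pre-culture, compound 24 hr, 37 deg C/5% CO2; detection reagent 12 min RT; luminescence.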
PTHR1 ag: activates the human parathyroid hormone receptor PTHR1. Q03431. HEK293 GP2 PTHR1 cells, GloSensor cAMP luminescence, 1 h. Potency, µM (highest dose often 115 µM), for the others: top-dose activation, actives largely listed as activators. 410,000 compounds, 0.075% hits. AID 743266; note: nearly all actives have a fitted effect of over 55% in size
Target sequence (Q03431 whole entry, looked up): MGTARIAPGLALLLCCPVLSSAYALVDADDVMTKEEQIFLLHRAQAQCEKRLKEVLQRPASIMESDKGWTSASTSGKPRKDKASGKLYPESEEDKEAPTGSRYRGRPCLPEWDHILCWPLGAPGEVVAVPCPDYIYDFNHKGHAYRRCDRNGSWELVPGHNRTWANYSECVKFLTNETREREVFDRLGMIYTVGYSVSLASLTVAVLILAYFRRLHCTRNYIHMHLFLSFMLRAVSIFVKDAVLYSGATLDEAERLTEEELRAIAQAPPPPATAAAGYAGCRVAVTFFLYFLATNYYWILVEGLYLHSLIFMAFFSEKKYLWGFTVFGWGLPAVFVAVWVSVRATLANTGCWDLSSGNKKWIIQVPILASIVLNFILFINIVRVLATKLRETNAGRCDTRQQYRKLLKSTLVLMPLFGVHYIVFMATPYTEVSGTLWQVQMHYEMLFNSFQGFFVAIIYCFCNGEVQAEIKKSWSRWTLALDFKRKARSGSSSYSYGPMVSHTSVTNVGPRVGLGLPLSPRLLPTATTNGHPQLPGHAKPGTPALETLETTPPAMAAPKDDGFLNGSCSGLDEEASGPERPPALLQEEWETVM
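HEK-293-derived GP2 cells expressing PTHR1 and a GloSensor cAMP reporter, 3,000/well, plated overnight, given luciferin plus IBMX (each 0.5 mM as added) for 1 h at 37 °C, then compound for 1 h at 37 °C. Luminescence was read after 15 min at room temperature.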
GLP1R ag: agonists of human GLP-1 receptor. HEK293 GLP-1R CRE-luciferase, luminescence, 4-6 h; cells express a hypersensitive GLP-1R form. Potency, µM (highest dose often 45.6 µM), inactives show at the top dose activation, actives largely listed as activators. 380,000 compounds, 0.007% hits. AID 624172; note: % of control where 0% means no effect
* = called active by the depositor; [ ] = remark or other dose. A selection: hits, their analogues and other compounds. The true share with any hit is near 1.7%. Calls come from the whole dose curve; as a rule, active = well fitted curve in the direction sought with a large enough effect; inconclusive = small, poorly fitted or top-dose-only effect, or another doubt; inactive = no such curve, though single readings can be large; an effect the other way counts as inactive or inconclusive. Potency is the fitted concentration of half-maximal effect.

For CCN(CC)CCCN(Cc1cc2cc(OC)ccc2[nH]c1=O)C(=O)Nc1ccc(F)cc1 the results were GLP1R cytotox -18%, GLP1R inv ag 4.5µM*, PTHR1 ag inactive and GLP1R ag 14%.
Screening O=C(CCC(=O)N1CCN(c2ccc(Cl)c(Cl)c2)CC1)c1ccccc1 returned GLP1R cytotox 5%, GLP1R inv ag 11µM*, PTHR1 ag -27% and GLP1R ag -5%.
`CC(C)(C)c1nnc(N/N=C/c2cc(Br)ccc2O)n(N)c1=O` gave GLP1R cytotox inconclusive, GLP1R inv ag 3.5µM*, PTHR1 ag -31% and GLP1R ag -18%.
`CCOC(=O)c1ccc(NC2=CC(c3ccc(O)c(OCC)c3)N(c3ccc(C(=O)OCC)cc3)C2=O)cc1` (centres undefined) gave GLP1R cytotox -4%, GLP1R inv ag 3%, PTHR1 ag -6% and GLP1R ag -2%.
For O=C1CSC(=S)N1Cc1cccnc1 the results were GLP1R cytotox inconclusive, GLP1R inv ag 2.8µM*, PTHR1 ag -28%[57.5 µM] and GLP1R ag -25%.
For Cc1ccc2nc(NC(=O)CSc3nccn3Cc3ccccc3)sc2c1 the results were GLP1R cytotox -8%, GLP1R inv ag inconclusive, PTHR1 ag -44% and GLP1R ag 14%.
Screening Cc1ccc2[nH]c(=O)c3cc(C(=O)N(C)c4ccc(Br)cc4)sc3c2c1 returned GLP1R cytotox -9%, GLP1R inv ag -23% and PTHR1 ag inactive.
CC(C)N(CC#CCC(O)(c1ccccc1)c1ccccc1)CCO was read as GLP1R cytotox -14%, GLP1R inv ag 10µM*, PTHR1 ag -2% and GLP1R ag -1%.
For CCOC(=O)c1ccc2c(c1)sc1nc(-c3ccc(OCC)cc3)cn12 the results were GLP1R cytotox 1%, GLP1R inv ag 15% and PTHR1 ag -2%.
For COc1ccc(-c2nc3sc(CCNC(=O)C(=O)Nc4ccc(C)c(C)c4)c(C)n3n2)cc1 the results were GLP1R cytotox 0%, GLP1R inv ag 11% and PTHR1 ag 20%.
O=C(CSc1nnc(COc2ccccc2)n1-c1ccccc1)c1cccs1 was read as GLP1R cytotox 6%, GLP1R inv ag 8.9µM*, PTHR1 ag -17%[57.5 µM] and GLP1R ag 0%.
Screening O=C(NC(=S)N1CCN(c2c(Cl)cccc2[N+](=O)[O-])CC1)c1cccs1 returned GLP1R cytotox 7.1µM*, GLP1R inv ag 0%, PTHR1 ag -28% and GLP1R ag 0%.
For O=C(NCCc1cn2ccccc2n1)c1cc(COc2ccc3ncccc3c2)on1 the results were GLP1R cytotox -4%, GLP1R inv ag 13µM*, PTHR1 ag -41% and GLP1R ag 1%.
`CC/C=C(/C(=O)N[C@@H]1C(=O)N2C(C(=O)OCOC(=O)C(C)(C)C)=C(COC(N)=O)CS[C@H]12)c1csc(N)n1` gave GLP1R ag -2%.
Screening O=C(NC1CCCC1)c1ccc(CSc2nc3cccnc3n2Cc2ccccc2F)cc1 returned GLP1R cytotox -12%, GLP1R inv ag inconclusive and PTHR1 ag -14%.
`O=C(NNC1=C(C(=O)C(F)(F)F)CCC1)c1ccc(Cl)cc1` gave GLP1R cytotox -25%, GLP1R inv ag 0%, PTHR1 ag -24%[57.5 µM] and GLP1R ag 1%.
`CCOC(=O)c1sc(NC(C)=O)cc1C` gave GLP1R cytotox -14%, GLP1R inv ag 36%, PTHR1 ag -21% and GLP1R ag 2%.
`CCOc1ccc(S(=O)(=O)Nc2ccc(-c3ccc(N4CCCC4)nn3)cc2)cc1` gave GLP1R cytotox -12%, GLP1R inv ag 7% and PTHR1 ag inactive.
`Cc1cc(S(=O)(=O)Nc2ccc(-c3ccc(N4CCCCCC4)nn3)cc2)c(C)cc1Cl` gave GLP1R cytotox -23%, GLP1R inv ag 7.9µM* and PTHR1 ag inactive.
O=C(Nc1cccc(O)c1)c1cc(-c2ccc3c(c2)OCO3)on1 was read as GLP1R cytotox -9%, GLP1R inv ag 10µM*, PTHR1 ag -92% and GLP1R ag -7%.
For CCOc1ccc(/C=N/NS(=O)(=O)c2ccc(C)cc2)cc1OC the results were GLP1R cytotox 0%, GLP1R inv ag 20%, PTHR1 ag -39% and GLP1R ag 7%.
